POLI inh: DNA polymerase iota (human) inhibition; 1% of 390,000 active; Pol iota fluorescent replication assay, 10 min; Potency, µM (top dose mostly 115 µM), inactives show top-dose activity, negative = inhibition, hits mostly inhibitors; AID 588590; Q9UNA4
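Pol iota at 10 nM preincubated 15 min with compounds at room temperature; reaction started with fluorescent substrate, 50 nM final. Fluorescence read kinetically at 0 and 10 min; buffer-only wells as negative control.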
Pol kappa inh: blocks human DNA polymerase kappa activity; Q9UBT6; purified Pol kappa, fluorescent DNA synthesis assay, 10 min; Potency, µM (top dose mostly 107 µM), inactives show at the top dose activity, negative = inhibition, most hits filed as inhibitors; 0.53% of 400,000 active; also: % is scaled to controls: 0 for no effect and ±100 for the full control effect
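Kinetic fluorescence screen: compound preincubated 15 min RT with 10 nM enzyme; 50 nM substrate (final) initiates; reads at 0/10 min.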
Pol beta inh: inhibitors of human DNA polymerase beta; P06746; Pol beta primer extension/strand displacement, fluorescence kinetic; Potency, µM (titrated, usually from 114 µM), for inactives: at the top dose activity change, negative = inhibition, actives largely listed as inhibitors; 1.3% of 340,000 active; also: % is scaled to controls: 0 for no effect and ±100 for the full control effect
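Curves were derived by four-parameter Hill fits of normalized qHTS data. The kinetic fluorescent primer-extension read was taken at 0 and 10 min after 50 nM substrate, following a 15 min room-temperature preincubation of 10 nM enzyme with compounds.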
Pol eta inh: inhibitors of human DNA polymerase eta; Q9Y253; recombinant Pol eta, fluorescent DNA replication assay; Potency, µM (titrated, usually from 114 µM), for the others: at the top dose activity change, negative = inhibition, most hits filed as inhibitors; 1.2% of 390,000 active; also: % is scaled to controls: 0 for no effect and ±100 for the full control effect
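Pol eta (10 nM) was preincubated with compounds for 15 min at room temperature, after which fluorescent replication substrate (50 nM final) was added to start the reaction. Fluorescence was read kinetically at 0 and 10 min.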
WRN helicase inh: inhibitors of human WRN helicase; 0.46% of 360,000 active; WRN helicase unwinding, fluorescent forked duplex, kinetic; Potency, µM (top dose mostly 114 µM), for inactives: at the top dose activity change, negative = inhibition, usual class: inhibitors; AID 651768; also: % is scaled to controls: 0 for no effect and ±100 for the full control effect; nearly all actives have a fitted effect of over 55% in size
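Kinetic red-fluorescence monitoring (525/598 nm) tracks WRN helicase activity after 100 nM fluorophore-quencher forked duplex and 2 mM ATP are added to 20 nM enzyme pretreated 15 min at room temperature with compound.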
FEN1 inh: human FEN1 inhibition; P39748; Recombinant FEN1 flap cleavage, fluorescence, 15 min; Potency, µM (top dose mostly 114 µM), inactives show top-dose activity change, negative = inhibition, hits mostly inhibitors; 0.35% of 390,000 active; also: % is scaled to controls: 0 for no effect and ±100 for the full control effect; nearly all actives have a fitted effect of over 65% in size
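Steps: FEN1 (10 nM) dispensed; compound added by pin tool; 15 min at room temperature; substrate added to 50 nM final; reads at 0 min and 15 min; data normalized and fitted (four-parameter Hill).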
TbPGK inh: validation of Trypanosoma brucei phosphoglycerate kinase inhibitors. shares compounds with Pol kappa inh. TbPGK coupled GAPDH assay, Kinase-Glo luminescence. Potency, µM (highest dose often 57.5 µM), for the others: at the top dose activity change, negative = inhibition, hits mostly inhibitors. 79% of 500 active; also: % is scaled to controls: 0 for no effect and ±100 for the full control effect; nearly all actives have a fitted effect of over 65% in size
POLI cherry-pick: Human Pol iota inhibitor confirmatory assay | 77% of 1,500 active | Pol iota primer extension, TAMRA/BHQ fluorescence | shares compounds with Pol kappa inh | AID 720496 | Potency, µM, actives largely listed as inhibitors
* marks the source's active call; other numbers are inactive results; ? = inconclusive; / = not tested or not shown; [ ] = remark or other dose. A selection: hits, their analogues and other compounds. The true share with any hit is near 2.4%. Calls follow the shape of the dose curve; as a rule, active = well fitted curve in the direction sought with a large enough effect; inconclusive = small, poorly fitted or top-dose-only effect, or another doubt; inactive = no such curve, though single readings can be large; an effect the other way counts as inactive or inconclusive. Potency is read from the fitted curve at half-maximal effect.

SMILES	POLI inh	Pol kappa inh	Pol beta inh	Pol eta inh	WRN helicase inh	FEN1 inh	TbPGK inh	others
Cc1ccsc1/C=N/Nc1nc(=O)[nH]nc1C	-15%	-3%	18%	-18%	1%	-6%	18µM*
O=C(c1cc2ccccc2oc1=O)N1CCN(c2ccc(Cl)cc2)CC1	12%	-2%	15%	-14%	/	-2%	/
CC(C)(C)c1ccc(C2=NC(C)(C)N(CC(=O)Nc3ccc(F)c(F)c3)C2=O)cc1	36%	-4%	-15%	/	/	1%	/
CCOC(=O)CN(Cc1cc(OC)cc(N(C)C)c1OC)C(=O)C1CC(CO[Si](C)(C)C(C)(C)C)=CN1C(=O)OC(C)(C)C (stereo not drawn)	-18%	-3%	/	/	/	-9%	/
Cc1ccsc1CN(C(=O)c1ccc(OCC(C)C)cc1)C1CCS(=O)(=O)C1 (stereo not drawn)	21%	-19%	-2%	/	/	4%	/
Cn1cccc1/C=N/NC(=O)c1cc2ccccc2cc1O	-10%	-6%	0%	-22%	-29%	-7%	/
COC(=O)c1c(OC)cc2c(c1C)Oc1c(Cl)c(O)c(Cl)c(C)c1C(=O)O2	/	-11%[60.1 µM]	/	/	/	/	/
CCOc1ccc(C(=O)Nc2cc(C)ccn2)cc1	93%	3%	30%	-18%	?	3%	16µM*
N/C(=N\OC(=O)c1ccc(Cl)cc1)c1ccccn1	-3%[58.9 µM]	-7%	31%	-8%	0%	-10%	15µM*
Cc1nc2ccc(N)cc2c(=O)n1Cc1ccc(Cl)cc1	12%	-17%	-8%	4%	-17%	2%	/
Cc1ccnc(N2C(=O)c3ccccc3C2O)c1 (stereo not drawn)	-20%	-1%	43%	0%	-3%	1%	10µM*
O=C(O)c1ccc(N/N=C/c2ccc(-c3cc(Cl)ccc3Cl)o2)cc1	?	-13%	?	79µM*	-31%	79µM*	/	POLI cherry-pick=?
Cc1cc(C)n(-c2nc(C)c(C)c(=O)n2CC(=O)Nc2ccc(OC(F)(F)F)cc2)n1	-11%	-4%[60.1 µM]	-8%	-13%	/	-1%	/
CCOc1cc2ccccc2cc1C(=O)OCC(=O)Nc1ccc(Br)cc1	23%	-14%	/	/	/	8%	/
O=C(O)CCCNC(=O)/C=C/c1ccco1	?	50µM*	2.8µM*	4µM*	-30%	?	?
Cc1csc2c(=O)sc(NC(=O)c3cccs3)nc12	?	6%	?	?	?	?	26µM*
O=C(COc1ccccc1)Nc1nc(-c2cccnc2)cs1	-6%	-14%	/	?	-1%	-2%	/
CCN1/C(=C/C(C)=C/c2sc3ccccc3[n+]2CC)Sc2ccccc21	32µM*	?	35µM*	40µM*	18µM*	7.1µM*	?
Cc1ccc(-n2c(C)cc(C(=O)OCC(=O)N3CCOCC3)c2C)cc1	85%	-5%	/	-21%	-7%	-3%	/
O=C1c2ccccc2-c2nnc(-c3ccccc3)cc21	?	5%	26%	-5%	-3%	-6%	12µM*

Source: PubChem (National Center for Advancing Translational Sciences (NCATS))
